PubChem BioAssay
Active and inactive are the calls of the source.

Assays:
[1] = E. coli DRC41 culture turbidity changes, primary screen, E. coli filamentation inducer project, strain DRC41, OD650, 48 h (AID 1152);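 also: E. coli MC1000 strain DRC41 lacking acrAB efflux pump and sulA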; settings: E. coli DRC41 (acrAB sulA), higher = more signal, called active from +8 up or from −8 down
[2] = small-molecule binders of probe aLefty1, primary screen, biochemical, small-molecule microarray, 635/667 nm fluorescence (AID 1153); settings: higher = more signal;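 also: score merges spot fluorescence with signal-to-noise ratio from the scanned slide images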
[3] = PSAC antagonists in infected red cells, primary screen, cell-based, P. falciparum Indochina, OD700, 1 h (AID 1154); settings: P. falciparum Indochina infected RBC osmotic lysis, higher = more signal, called active from +8 up or from −8 down
[4] = PSAC antagonists in infected red cells, primary screen, cell-based, P. falciparum Indochina, OD700, 2 h (AID 1155);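 also: lysis reports solute entry through the parasite surface anion channel PSAC; channel blockers reduce lysis of infected cells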; settings: P. falciparum Indochina infected erythrocytes, osmotic lysis OD700; higher = more signal, called active from +8 up or from −8 down
[5] = osmotic lysis modulators in infected erythrocytes, primary screen, PSAC antagonist project, cell-based, P. falciparum Indochina, OD700, 3 h (AID 1156); settings: higher = more signal, called active from +8 up or from −8 down
[6] = PSAC antagonists in infected red cells, primary screen, cell-based, P. falciparum Indochina, OD700, 18 h (AID 1157); settings: P. falciparum Indochina infected erythrocytes, osmotic lysis OD700, 18 h; higher = more signal, called active from +8 up or from −8 down
[7] = modulators of S6 phosphorylation in cells, primary screen, cell-based, A549, cytoblot, luminescence, serum-stimulated (AID 1158); settings: A549 phospho-S6 cytoblot, 5 h, higher = more signal;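 also: serum-stimulated A549 lung adenocarcinoma cells; signal is phosphorylated S6 detected by cytoblot immunostaining with HRP secondary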
[8] = biological target: NADPH oxidase 2 (Homo sapiens) (UniProt P04839); test: NOX2-dependent H2O2 signal modulators, primary screen, NOX inhibitor project, cell-based, HEK293-NOX2, PMA-stimulated, Amplex Red fluorescence (AID 1159); settings: 45 min, higher = more signal, called active from +8 up or from −8 down; also: test concentration not given here
Chain of NADPH oxidase 2 (Homo sapiens) (P04839 whole entry, looked up): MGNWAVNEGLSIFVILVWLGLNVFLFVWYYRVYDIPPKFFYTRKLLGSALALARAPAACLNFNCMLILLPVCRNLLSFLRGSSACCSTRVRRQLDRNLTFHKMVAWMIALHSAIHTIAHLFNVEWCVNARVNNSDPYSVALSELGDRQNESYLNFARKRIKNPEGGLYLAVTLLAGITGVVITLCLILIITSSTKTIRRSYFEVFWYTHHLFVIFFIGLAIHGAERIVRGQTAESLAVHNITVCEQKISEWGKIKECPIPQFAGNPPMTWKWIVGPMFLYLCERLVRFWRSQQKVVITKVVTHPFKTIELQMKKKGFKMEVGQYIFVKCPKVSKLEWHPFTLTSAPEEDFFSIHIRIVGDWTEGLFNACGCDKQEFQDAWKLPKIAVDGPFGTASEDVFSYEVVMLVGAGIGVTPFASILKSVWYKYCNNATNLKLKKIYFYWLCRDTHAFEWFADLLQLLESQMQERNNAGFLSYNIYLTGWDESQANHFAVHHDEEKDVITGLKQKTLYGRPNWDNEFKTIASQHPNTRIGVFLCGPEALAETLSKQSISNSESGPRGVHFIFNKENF

[9] = biological target: NADPH oxidase 4 (Homo sapiens) (UniProt Q9NPH5); test: NOX4-dependent H2O2 signal modulators, primary screen, NOX inhibitor project, cell-based, HEK293-NOX4, tetracycline-induced, Amplex Red fluorescence (AID 1160); settings: 45 min, higher = more signal, called active from +8 up or from −8 down
Chain of NADPH oxidase 4 (Homo sapiens) (Q9NPH5 whole entry, looked up): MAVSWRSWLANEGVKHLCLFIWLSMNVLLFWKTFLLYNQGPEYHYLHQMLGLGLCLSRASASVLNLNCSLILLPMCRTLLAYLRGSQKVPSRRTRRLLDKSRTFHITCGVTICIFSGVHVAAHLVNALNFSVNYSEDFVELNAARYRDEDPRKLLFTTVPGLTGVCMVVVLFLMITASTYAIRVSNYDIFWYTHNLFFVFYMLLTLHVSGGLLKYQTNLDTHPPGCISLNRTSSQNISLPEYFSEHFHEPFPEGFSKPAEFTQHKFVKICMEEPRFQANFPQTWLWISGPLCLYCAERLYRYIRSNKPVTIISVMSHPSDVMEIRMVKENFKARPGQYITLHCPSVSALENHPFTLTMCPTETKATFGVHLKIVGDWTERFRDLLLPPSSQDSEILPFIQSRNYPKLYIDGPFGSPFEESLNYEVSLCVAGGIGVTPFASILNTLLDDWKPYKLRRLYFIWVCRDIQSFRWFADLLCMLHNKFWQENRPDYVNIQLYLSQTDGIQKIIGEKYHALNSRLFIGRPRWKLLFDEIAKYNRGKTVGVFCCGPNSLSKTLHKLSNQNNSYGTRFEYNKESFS

[10] = biological target: NADPH oxidase 5 (Homo sapiens) (UniProt Q96PH1); test: NOX5-dependent H2O2 signal modulators, primary screen, NOX inhibitor project, cell-based, HEK293-NOX5, Amplex Red fluorescence (AID 1161); settings: HEK293-NOX5, ionomycin, 45 min, higher = more signal
Chain of NADPH oxidase 5 (Homo sapiens) (Q96PH1 whole entry, looked up): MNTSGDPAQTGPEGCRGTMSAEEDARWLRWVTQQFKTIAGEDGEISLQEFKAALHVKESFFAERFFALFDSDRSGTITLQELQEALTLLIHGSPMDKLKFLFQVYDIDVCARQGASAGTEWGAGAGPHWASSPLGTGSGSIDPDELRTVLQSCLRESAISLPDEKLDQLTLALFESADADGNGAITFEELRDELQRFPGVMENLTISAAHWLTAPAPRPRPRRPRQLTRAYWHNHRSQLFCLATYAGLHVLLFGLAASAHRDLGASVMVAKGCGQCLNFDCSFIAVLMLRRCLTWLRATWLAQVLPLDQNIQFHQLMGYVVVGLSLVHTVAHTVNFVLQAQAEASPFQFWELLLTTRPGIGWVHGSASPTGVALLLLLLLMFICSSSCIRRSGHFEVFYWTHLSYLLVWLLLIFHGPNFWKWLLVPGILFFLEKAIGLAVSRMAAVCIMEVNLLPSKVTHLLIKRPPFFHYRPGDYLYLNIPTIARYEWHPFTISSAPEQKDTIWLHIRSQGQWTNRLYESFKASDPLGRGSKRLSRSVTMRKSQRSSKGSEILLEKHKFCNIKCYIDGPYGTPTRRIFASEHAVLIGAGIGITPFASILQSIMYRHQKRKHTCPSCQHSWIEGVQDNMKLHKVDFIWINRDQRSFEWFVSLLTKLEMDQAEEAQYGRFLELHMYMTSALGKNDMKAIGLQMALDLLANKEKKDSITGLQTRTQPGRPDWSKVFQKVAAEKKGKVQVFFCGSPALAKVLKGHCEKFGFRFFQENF

Row | Structure (SMILES) | z-score [1] | composite z-score [2] | z-score [3] | z-score [4] | z-score [5] | z-score [6] | z-score [7] | z-score [8] | z-score [9] | z-score [10]
1 | CCCCCCc1nc(C2CC2)cc2c1[Si](C(C)C)(C(C)C)OC2 | -0.611 (inactive) | -0.0559 | 0.834 (inactive) | -0.225 (inactive) | 0.981 (inactive) | -1.13 (inactive) | 0.259 | -6.34 (inactive) | -2.12 (inactive) | -4.98
2 | C=C(C(=O)CC[C@@H](OC(C)=O)c1ccc(CO)o1)C(C)C | -0.167 (inactive) | -0.007 | 1.21 (inactive) | 0.0112 (inactive) | 0.493 (inactive) | -0.0113 (inactive) | -0.0282 | -0.354 (inactive) | 0.261 (inactive) | 0.483
3 | COC(=O)[C@@]1(Cc2ccccc2)[C@H]2c3cc(C(=O)N(C)C)n(CCc4ccc(O)c(OC)c4)c3C[C@H]2CN1C(=O)c1ccccc1 | -0.873 (inactive) | 1.11 | 0.318 (inactive) | 0.277 (inactive) | -0.692 (inactive) | 0.667 (inactive) | -0.565 | 0.0564 (inactive) | -0.485 (inactive) | -0.207
4 | CC[C@H]1C2=C3C(CC[C@H]4C(OCc5ccc(F)cc5C(F)(F)F)OC[C@](C)([C@@H]34)N(C(=O)OC(C)(C)C)C2)C(COC)C1COC (stereo not given in full) | -1.22 (inactive) | 0.409 | -0.0734 (inactive) | -0.0681 (inactive) | 0.337 (inactive) | 0.297 (inactive) | -0.371 | -0.67 (inactive) | -1.45 (inactive) | -1.54
5 | O=C1O[C@H](c2ccccc2)[C@H](c2ccccc2)N2[C@H]1[C@@H](C(=O)N1CCN(c3ncccn3)CC1)[C@]1(C(=O)Nc3ccc(C#CC4(O)CCCCCC4)cc31)[C@H]2c1ccc(OCCO)cc1 | -0.735 (inactive) | 1.66 | 8.14 (active) | 2.41 (inactive) | 1.76 (inactive) | 1.33 (inactive) | -0.274 | 1.28 (inactive) | 1.11 (inactive) | 1.35
6 | COc1ccc(NC(=O)O[C@H]2[C@H](OC(=O)Nc3ccccc3)[C@H](OC(=O)Nc3ccccc3)[C@@H](OC)O[C@@H]2CO)cc1 | -1.37 (inactive) | 0.457 | 8.18 (active) | 1.26 (inactive) | -0.329 (inactive) | 0.889 (inactive) | 0.0488 | 0.824 (inactive) | -0.11 (inactive) | -0.922
7 | Cc1cc(C)c(C(O)C2C=CC3C(=O)NC(=O)C3N2Nc2ccc(Cl)cc2Cl)c(C)c1 (stereo not given) | -2.38 (inactive) | 0.479 | 3.38 (inactive) | 1.18 (inactive) | -1.55 (inactive) | 0.876 (inactive) | -0.919 | 0.614 (inactive) | -4.94 (inactive) | -1.3
8 | C#CCN([C@@H](Cc1ccc(O)cc1)C(=O)OC)[C@@H](/C=C/C1CC1)[C@H](O)Cc1ccccc1 | -1.08 (inactive) | -0.294 | 3.41 (inactive) | 0.761 (inactive) | -0.824 (inactive) | 0.353 (inactive) | -0.839 | 0.544 (inactive) | -0.606 (inactive) | -1.58
9 | O=C1N(Cc2ccccc2)c2ccccc2[C@@H]2OC(c3ccc(OCCCO)cc3)=N[C@]12Cc1ccccc1 | 0.65 (inactive) | -0.0896 | 29.4 (active) | 26.1 (active) | 4.66 (inactive) | 2.38 (inactive) | 0.724 | -1.08 (inactive) | -0.653 (inactive) | -2.11
10 | CC(C)N1C(=O)C[C@@](C(=O)NCCCN(C)C)(c2ccc([N+](=O)[O-])cc2)[C@H]1c1ccc(CO)cc1 | -0.898 (inactive) | 0.0129 | 3.55 (inactive) | 1.1 (inactive) | 1.82 (inactive) | 0.891 (inactive) | 0.23 | 0.778 (inactive) | 0.334 (inactive) | -0.00257
11 | CO[C@]12C=C(Br)[C@@H](C[C@@H]1c1cccc(C)c1)[C@@]1(CO1)C2=O | -0.009 (inactive) | -0.0035 | -0.219 (inactive) | -0.119 (inactive) | 0.442 (inactive) | -0.382 (inactive) | 0.149 | -0.356 (inactive) | 0.539 (inactive) | -0.588
12 | C=CCC(OC(C)=O)[C@@H]1[C@@H](N(Cc2cccc3ccccc23)C(=O)Cc2ccc(OC)cc2)c2cc(OCCCO)ccc2N1C(=O)c1ccc2ccccc2n1 (stereo not given in full) | -0.899 (inactive) | 0.164 | 2.1 (inactive) | 0.786 (inactive) | 0.714 (inactive) | 0.385 (inactive) | 0.135 | -1.4 (inactive) | -0.588 (inactive) | -1.25
13 | CCOC(=O)C1=CC[C@@H](c2ccc(OCc3ccccc3)c(OC)c2)N(S(=O)(=O)c2ccc(C)cc2)[C@H]1c1ccc(SC)cc1 | -1.21 (inactive) | 0.524 | 0.658 (inactive) | 0.9 (inactive) | 0.692 (inactive) | 0.387 (inactive) | -0.635 | 0.877 (inactive) | 0.0161 (inactive) | -0.508
14 | [N-]=[N+]=NCc1ccccc1[C@H]1OC(c2ccc(OCCCO)cc2)=N[C@@]1(CCS(=O)(=O)c1ccccc1)C(=O)NCC(O)CO (stereo not given in full) | -0.0559 (inactive) | 0.675 | 27.1 (active) | 21.1 (active) | 2.23 (inactive) | 2.78 (inactive) | 0.123 | 1.47 (inactive) | 1.1 (inactive) | 1.64
15 | C[N+](C)(C)CCCCCCNC(=O)[C@H]1C[C@H]2C(=O)N[C@@H](Cc3ccccc3)C(=O)N2[C@H]1c1ccc(O)cc1 | 0.796 (inactive) | -0.0475 | 6.4 (inactive) | 1.3 (inactive) | -0.194 (inactive) | 0.374 (inactive) | -0.0246 | 0.847 (inactive) | 1.13 (inactive) | -0.0901
16 | NC(=O)NCC#Cc1ccc2c(c1)[C@]1(C(=O)N2)[C@H](C(=O)NC[C@H](O)c2ccccc2)[C@H]2C(=O)O[C@H](c3ccccc3)[C@H](c3ccccc3)N2[C@@H]1c1ccc(OCCO)cc1 | 0.851 (inactive) | 0.157 | 4.47 (inactive) | 1.72 (inactive) | 1.55 (inactive) | 0.49 (inactive) | 0.0785 | 1.59 (inactive) | 0.849 (inactive) | 0.737
17 | COCCOC(=O)N1C(=O)[C@@]2(c3cc(C#CC4=CCCCC4)ccc31)[C@H](c1ccc(O)cc1)N1[C@H](c3ccccc3)[C@H](c3ccccc3)OC(=O)[C@H]1[C@@H]2C(=O)N1CCN(c2ncccn2)CC1 | -0.202 (inactive) | -0.183 | -0.0088 (inactive) | 0.18 (inactive) | 0.299 (inactive) | 0.0164 (inactive) | -0.229 | 0.347 (inactive) | -0.0204 (inactive) | 0.715
18 | [N-]=[N+]=Nc1ccccc1[C@H]1OC(c2ccc(OCCCO)cc2)=N[C@@]1(Cc1ccccc1)C(=O)N1CCCCC1 | 0.546 (inactive) | 0.51 | 31.2 (active) | 27.9 (active) | 2.35 (inactive) | 8.26 (active) | 0.583 | -1.52 (inactive) | 0.804 (inactive) | 1.62
19 | COC(=O)C(CC#Cc1ccc2c(c1)[C@]1(C(=O)N2)[C@H](C(=O)N2CCN(c3ncccn3)CC2)[C@H]2C(=O)O[C@H](c3ccccc3)[C@H](c3ccccc3)N2[C@@H]1c1ccc(OCCO)cc1)C(=O)OC | 0.454 (inactive) | 0.2 | 11 (active) | 2.86 (inactive) | 1.03 (inactive) | 1.4 (inactive) | 0.311 | 1.36 (inactive) | 0.504 (inactive) | 1.53
20 | C=CCOC(=O)[C@H]1[C@@H]2C(=O)O[C@@H](c3ccccc3)[C@@H](c3ccccc3)N2[C@@H](c2ccc(OCCOC(=O)[C@@H]3C[C@@H]4C(=O)N[C@@H](CCCCNC(C)=O)C(=O)N4[C@@H]3c3ccc(O)cc3)cc2)[C@]12C(=O)Nc1ccc(I)cc12 | -0.465 (inactive) | 0.471 | 1.33 (inactive) | 1.52 (inactive) | 3.07 (inactive) | 0.964 (inactive) | -0.621 | 1.08 (inactive) | 0.351 (inactive) | 2.35
21 | COCCOC(=O)N1C(=O)[C@@]2(c3ccccc31)[C@H](C(=O)N1CCN(c3ncccn3)CC1)[C@H]1C(=O)O[C@H](c3ccccc3)[C@H](c3ccccc3)N1[C@@H]2c1ccc(O)cc1 | 0.81 (inactive) | 0.0661 | 1.78 (inactive) | 0.672 (inactive) | 0.481 (inactive) | 0.261 (inactive) | 0.0481 | 1.25 (inactive) | -0.0154 (inactive) | 2.19
22 | CCOC(=O)C[C@H]1[C@H](OC(=O)c2cc3ccccc3oc2=O)[C@@H](NC(=O)c2ccc(-c3ccccc3)cc2)c2cc(OCCCO)ccc2N1C(=O)c1ccccc1 | 1.27 (inactive) | 0.0839 | 0.697 (inactive) | -1.44 (inactive) | -0.249 (inactive) | -2.22 (inactive) | 0.683 | -1.47 (inactive) | 0.178 (inactive) | 0.748
23 | CCOC(=O)C1=CC[C@@H](c2ccccc2C(F)(F)F)N(S(=O)(=O)c2ccc(C)cc2)[C@H]1c1ccc(C#N)cc1 | -0.53 (inactive) | 0.165 | 0.873 (inactive) | 1.65 (inactive) | 0.341 (inactive) | 0.876 (inactive) | -0.669 | 0.823 (inactive) | 0.699 (inactive) | 0.102
24 | O=C(NCC(F)(F)F)[C@@H]1c2ccccc2C(=O)N(Cc2ccc(OC(F)(F)F)cc2)[C@H]1c1ccc(CO)cc1 | 0.484 (inactive) | -0.252 | 0.926 (inactive) | -0.137 (inactive) | 1.44 (inactive) | 0.376 (inactive) | -0.323 | -0.759 (inactive) | -0.889 (inactive) | -0.263
25 | CCOC(=O)C[C@H]1[C@H](OC(=O)c2ccc(C(=O)c3ccccc3)cc2)[C@@H](NC(=O)Cc2ccc(OC)cc2)c2cc(OCCCO)ccc2N1C(=O)c1ccccc1 | -0.915 (inactive) | -0.0762 | 2.41 (inactive) | -0.431 (inactive) | -0.937 (inactive) | 0.384 (inactive) | -0.408 | -1.25 (inactive) | 1.16 (inactive) | 0.303
